From PubChem BioAssay come the findings set out here.

The nature of assay [1]: antimalarial activity against Dd2 strain (AID 2302;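 active = growth inhibition above 50% at the single 2 µM test dose, taken to imply half-maximal potency below 2 µM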;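 also: 0% = DMSO untreated growth and 100% = chloroquine plus artemisinin killed control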). The note with it: P. falciparum Dd2 in RBCs, LDH growth readout, 72 h; at 2 µM; active compounds read high.
A short description of assay [2]: HepG2 cytotoxicity, primary screen, cytotoxicity control for P. falciparum antimalarial project, cell-based, ATP luminescence (AID 2303;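 active = inhibition above 50%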;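 also: 0% = DMSO wells and 100% = digitonin-killed cells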). The note with it: HepG2 viability, 24-48 h, at 10 µM, active compounds read high.
The target of assay [3] is L-lactate dehydrogenase (Plasmodium falciparum (isolate CDC / Honduras)) (UniProt Q27743). The assay can be described thus: PfLDH activity inhibition – cell lysate, 3D7 strain, counter-screen for P. falciparum growth inhibition project (AID 2304).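 Also: 0% = vehicle and 100% = reference inhibitor.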 As to conditions: P. falciparum 3D7 crude extract, LDH APAD/NBT absorbance; at 2 µM; active compounds read high. (A counterscreen serves to expose hits that act by an unwanted route or on another target.)
Chain of L-lactate dehydrogenase (Plasmodium falciparum (isolate CDC / Honduras)) (Q27743 whole entry, looked up): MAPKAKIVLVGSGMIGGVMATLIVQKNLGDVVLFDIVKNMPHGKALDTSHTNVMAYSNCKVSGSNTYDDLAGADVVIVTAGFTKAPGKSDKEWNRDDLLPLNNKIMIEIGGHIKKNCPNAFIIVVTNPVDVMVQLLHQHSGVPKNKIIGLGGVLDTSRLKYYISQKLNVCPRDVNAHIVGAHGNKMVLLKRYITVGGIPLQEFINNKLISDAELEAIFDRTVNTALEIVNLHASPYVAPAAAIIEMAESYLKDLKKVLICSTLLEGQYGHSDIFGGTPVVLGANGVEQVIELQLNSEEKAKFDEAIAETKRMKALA

The nature of assay [4]: inhibition of 3D7 malaria parasite growth – strain 3D7 (AID 2306).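 Also: 0% = DMSO wells and 100% = chloroquine plus artemisinin control wells.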 As to conditions: P. falciparum 3D7 erythrocytic growth, LDH absorbance, 72 h; at 2 µM; active compounds read high.
For assay [5], the target named is Calcium-dependent protein kinase 1 (Plasmodium falciparum (isolate 3D7)) (UniProt P62344). Briefly: PfCDPK1 kinase inhibitors, biochemical, TCAMS library (AID 1159585; cut-off not given, nearly all actives have IC50 up to about 0.98 µM;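 also: inhibitors leave more ATP so luminescence rises with inhibition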). As to conditions: recombinant PfCDPK1, Kinase-Glo ATP depletion luminescence. Background: In Kinase-Glo more light means more ATP remaining.
Chain of Calcium-dependent protein kinase 1 (Plasmodium falciparum (isolate 3D7)) (P62344 whole entry, looked up): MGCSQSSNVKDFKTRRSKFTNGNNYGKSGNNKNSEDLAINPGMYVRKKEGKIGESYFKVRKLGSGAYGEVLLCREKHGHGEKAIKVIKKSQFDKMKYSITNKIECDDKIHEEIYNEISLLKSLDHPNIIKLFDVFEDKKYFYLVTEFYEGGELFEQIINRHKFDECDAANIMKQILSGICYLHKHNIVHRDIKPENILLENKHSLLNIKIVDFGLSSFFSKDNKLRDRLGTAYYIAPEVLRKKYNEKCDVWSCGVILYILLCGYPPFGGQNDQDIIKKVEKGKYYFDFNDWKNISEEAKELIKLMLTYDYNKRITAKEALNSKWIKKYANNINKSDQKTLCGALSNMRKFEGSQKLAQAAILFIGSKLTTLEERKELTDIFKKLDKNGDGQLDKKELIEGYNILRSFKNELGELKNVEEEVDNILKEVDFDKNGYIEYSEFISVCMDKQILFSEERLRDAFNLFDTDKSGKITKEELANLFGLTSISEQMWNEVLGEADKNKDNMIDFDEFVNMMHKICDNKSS
In assay [6] the target is Plasmodium falciparum protein kinase 6 (PK6, PF3D7_1337100) (UniProt Q8IDW1). The assay can be described thus: PfPK6 kinase inhibitors, biochemical, TCAMS library (AID 1159586). As to conditions: recombinant PfPK6, Kinase-Glo ATP depletion luminescence.
Chain of Plasmodium falciparum protein kinase 6 (PK6, PF3D7_1337100) (Q8IDW1 1-305): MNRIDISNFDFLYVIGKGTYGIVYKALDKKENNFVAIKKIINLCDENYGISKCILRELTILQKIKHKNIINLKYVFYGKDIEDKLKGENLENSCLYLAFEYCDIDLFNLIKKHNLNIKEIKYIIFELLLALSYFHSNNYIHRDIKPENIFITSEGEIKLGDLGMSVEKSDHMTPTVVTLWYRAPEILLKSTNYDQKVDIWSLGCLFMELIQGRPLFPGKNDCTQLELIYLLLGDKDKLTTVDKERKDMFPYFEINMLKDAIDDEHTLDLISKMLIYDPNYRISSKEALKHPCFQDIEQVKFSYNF
Assay [7] has as its target Protein kinase 7 (PK7), Plasmodium falciparum 3D7 (PF3D7_0213400) (UniProt Q7YTF7). Briefly: inhibition of Plasmodium PK7 catalytic activity – biochemical, TCAMS antimalarial set, Kinase-Glo luminescence (AID 1159587). The note with it: recombinant PfPK7, Kinase-Glo ATP depletion luminescence.
Assay [8] concerns the target Calcium-dependent protein kinase 4 (Plasmodium falciparum (isolate 3D7)) (UniProt Q8IBS5). Briefly: PfCDPK4 kinase inhibitors, biochemical, TCAMS library (AID 1159588; cut-off not given, nearly all actives have IC50 up to about 0.91 µM). The note with it: recombinant PfCDPK4, Kinase-Glo ATP depletion luminescence.

SMILES strings stand for the structures. A number with no mark means an inactive call. For some of these results: Potency and affinity values are given separately. The source made the active and inactive calls. Unless noted, no rule for the calls is given here.

Chain of Calcium-dependent protein kinase 4 (Plasmodium falciparum (isolate 3D7)) (Q8IBS5 whole entry, looked up): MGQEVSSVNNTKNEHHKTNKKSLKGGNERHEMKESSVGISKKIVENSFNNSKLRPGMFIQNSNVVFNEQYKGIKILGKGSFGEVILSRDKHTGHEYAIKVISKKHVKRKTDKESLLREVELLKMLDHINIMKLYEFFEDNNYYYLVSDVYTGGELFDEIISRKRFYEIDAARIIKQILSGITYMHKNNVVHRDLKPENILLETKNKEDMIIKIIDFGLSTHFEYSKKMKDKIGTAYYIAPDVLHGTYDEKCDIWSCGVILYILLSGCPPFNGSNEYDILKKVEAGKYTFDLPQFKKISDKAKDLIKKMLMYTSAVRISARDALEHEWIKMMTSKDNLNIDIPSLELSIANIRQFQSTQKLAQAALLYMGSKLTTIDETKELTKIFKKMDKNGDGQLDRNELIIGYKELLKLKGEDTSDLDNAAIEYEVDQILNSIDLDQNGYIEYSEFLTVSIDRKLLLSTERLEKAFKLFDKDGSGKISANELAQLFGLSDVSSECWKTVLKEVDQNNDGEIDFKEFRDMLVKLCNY
Chain of Protein kinase 7 (PK7), Plasmodium falciparum 3D7 (PF3D7_0213400) (Q7YTF7 1-343): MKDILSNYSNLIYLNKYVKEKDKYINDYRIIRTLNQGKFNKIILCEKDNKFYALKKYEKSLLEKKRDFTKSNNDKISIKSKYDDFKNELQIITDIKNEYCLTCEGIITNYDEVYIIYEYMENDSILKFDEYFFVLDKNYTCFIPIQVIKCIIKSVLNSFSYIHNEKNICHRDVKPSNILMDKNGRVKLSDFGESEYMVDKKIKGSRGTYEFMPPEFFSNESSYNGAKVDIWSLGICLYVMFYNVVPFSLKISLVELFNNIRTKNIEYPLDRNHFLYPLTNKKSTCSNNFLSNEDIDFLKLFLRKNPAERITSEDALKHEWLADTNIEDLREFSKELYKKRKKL

What is called inhibition is the change of the read-out against control, counted positive when it falls. As for `Cc1nn(CC(O)Cn2c3ccc(Br)cc3c3cc(Br)ccc32)c(C)c1Br` (stereo not given), the growth inhibition in assay [1] is 81% (active); in assay [4], 98% (active). Further, the inhibition in assay [2] was 4%; in assay [3], 1%. Also, the outcome in assay [5], in assay [6], in assay [7] and in assay [8] was inactive.

Take `COc1ccc(CNc2nc(Nc3cccc(C#N)c3)nc(Nc3cccc(C#N)c3)n2)cc1Cl`: the growth inhibition in assay [1] is 83% (active); in assay [4], 101% (active). The results for the inhibition in assay [2] and in assay [3] were -4% and 4%, respectively. In addition, the outcome in assay [5], in assay [6], in assay [7] and in assay [8] was inactive.

As for `COc1c(C2CCN(CCCCNC(=O)c3ccc(C)c(-c4ccc(C(F)(F)F)cc4)c3)CC2)ccc2c1CCCC2`, the growth inhibition in assay [1] was 79% (active); in assay [4], 86% (active). Also, the inhibition in assay [2] was 76% (active); in assay [3], -5%. In addition, the outcome in assay [5], in assay [6], in assay [7] and in assay [8] was inactive.

For the compound `CN(CCO)Cc1ccc(-c2ccc(NS(=O)(=O)c3cccc4cccnc34)cc2)cc1`, the growth inhibition in assay [1] was 84% (active); in assay [4], 99% (active). For the same compound, the inhibition is 28% in assay [2] and -1% in assay [3]. In addition, the outcome in assay [5], in assay [6], in assay [7] and in assay [8] was inactive.

Regarding `COc1ccc(-c2cnc3[nH]cc(-c4ccc(CCC(=O)O)cc4)c3c2)cn1`, the results for the growth inhibition in assay [1] and in assay [4] were 95% (active) and 98% (active), respectively. For the same compound, the inhibition in assay [2] is 25%; in assay [3], -5%. Moreover, the result in assay [5], in assay [6], in assay [7] and in assay [8] was inactive.

For `COc1ccc(CNCc2cccc(-c3ccc(-c4nc5ccccc5[nH]4)s3)c2)cc1`, the results for the growth inhibition in assay [1] and in assay [4] were 52% (active) and 90% (active), respectively. Further, the inhibition in assay [2] is 14%; in assay [3] it was 0%. In addition, the outcome in assay [5], in assay [6], in assay [7] and in assay [8] was inactive.

With `COC(=O)c1cccc(CNCc2cccc(-c3cccc(-c4nc5c(C)cccc5[nH]4)c3)c2)c1`, the growth inhibition in assay [1] is 47%; in assay [4], 101% (active). In addition, the inhibition was -1% in assay [2] and 3% in assay [3]. The outcome in assay [5], in assay [6], in assay [7] and in assay [8] was inactive.

In the case of `CCN(CC)CCN(Cc1ccc(-c2ccc(C(F)(F)F)cc2)cc1)C(=O)Cn1c(CCc2cccc(F)c2F)nc(=O)c2cc(F)ccc21`, the values for the growth inhibition in assay [1] and in assay [4] were 45% and 98% (active), respectively. In addition, the inhibition is 15% in assay [2] and 0% in assay [3]. For the same compound, the result in assay [5], in assay [6], in assay [7] and in assay [8] was inactive.

Take `CC(C)=CCN1CCC(C(=O)Nc2ccc(-c3nc4ccccc4[nH]3)cc2)CC1`: the growth inhibition in assay [1] was -1%; in assay [4], 95% (active). Besides, the figures for the inhibition in assay [2] and in assay [3] were -2% and -3%, respectively. The outcome in assay [5], in assay [6], in assay [7] and in assay [8] was inactive.

`Cc1nnc2c(NC(=O)NC3CCCC3)cc3cc(-c4ccc(CN5CCN(C)CC5)cc4)ccc3n12`: the results for the growth inhibition in assay [1] and in assay [4] were 91% (active) and 99% (active), respectively. In addition, the inhibition in assay [2] is 100% (active); in assay [3], -1%. Also, the result in assay [5], in assay [6], in assay [7] and in assay [8] was inactive.

Regarding `CC(=O)Nc1nc(-c2ccccc2)[nH]c1C(N)=O`, the growth inhibition was -2% in assay [1] and 99% (active) in assay [4]. Also, the inhibition in assay [2] is 10%; in assay [3], 4%. Also, the result in assay [5], in assay [6], in assay [7] and in assay [8] was inactive.

For `c1ccc(CN2CCC(NCc3cccc(-c4cncc5ccccc45)c3)CC2)cc1`, the growth inhibition in assay [1] is 11%; in assay [4], 92% (active). The inhibition in assay [2] was 29%; in assay [3] it was 3%. The outcome in assay [5], in assay [6], in assay [7] and in assay [8] was inactive.

`CCn1c(-c2ccccc2)cc2nnc3ccccc3c21`: the growth inhibition is 87% (active) in assay [1] and 92% (active) in assay [4]. The figures for the inhibition in assay [2] and in assay [3] were 34% and 5%, respectively. In addition, the outcome in assay [5], in assay [6], in assay [7] and in assay [8] was inactive.

With `CO/C(=C\C=C\c1cc2cc(Cl)c(Cl)cc2[nH]1)C(=O)NCCCN1CCN(Cc2ccccc2)CC1`, the figures for the growth inhibition in assay [1] and in assay [4] were 65% (active) and 94% (active), respectively. For the same compound, the inhibition in assay [2] is 45%; in assay [3], -2%. Also, the outcome in assay [5], in assay [6], in assay [7] and in assay [8] was inactive.

Take `COc1ccc(-c2nc3cccnc3n2CC(=O)Nc2cc(Cl)c(Cl)cc2Cl)c(OC)c1`: the growth inhibition in assay [1] was 17%; in assay [4], 100% (active). Moreover, the inhibition is 99% (active) in assay [2] and 1% in assay [3]. The result in assay [5], in assay [6], in assay [7] and in assay [8] was inactive.

Consider `CN1CCN(Cc2c(O)ccc3c(=O)c(Oc4ccc(C(C)(C)C)cc4)c(C(F)(F)F)oc23)CC1`, for which the growth inhibition in assay [1] was 88% (active); in assay [4], 99% (active). The inhibition in assay [2] is -13%; in assay [3], 4%. Also, the result in assay [5], in assay [6], in assay [7] and in assay [8] was inactive.

`NC(N)=Nc1nc(CCCCCCCCc2csc(N=C(N)N)n2)cs1`: the figures for the growth inhibition in assay [1] and in assay [4] were 28% and 100% (active), respectively. Besides, the inhibition was 27% in assay [2] and 0% in assay [3]. Also, the result in assay [5], in assay [6], in assay [7] and in assay [8] was inactive.

For the compound `C[C@H](Cc1ccc(OCCNC[C@H](O)c2cccc(Cl)c2)cc1)NC[C@H](O)c1ccc(Cl)c(Cl)c1`, the growth inhibition was 64% (active) in assay [1] and 83% (active) in assay [4]. Also, the inhibition in assay [2] is 69% (active); in assay [3], 4%. The outcome in assay [5], in assay [6], in assay [7] and in assay [8] was inactive.

As to `N#Cc1ccc(CN2CCCN(Cc3cccc(NC(=O)c4ccc(Cl)c(Cl)c4)c3)CC2)cc1`, the figures for the growth inhibition in assay [1] and in assay [4] were 10% and 95% (active), respectively. In addition, the values for the inhibition in assay [2] and in assay [3] were 19% and -1%, respectively. The outcome in assay [5], in assay [6], in assay [7] and in assay [8] was inactive.

Consider `Cc1cccc2[nH]c(-c3ccc(-c4cccc(CNCCNC(=O)c5ccnn5C)c4)s3)nc12`, for which the results for the growth inhibition in assay [1] and in assay [4] were 87% (active) and 102% (active), respectively. The inhibition in assay [2] was 17%; in assay [3], -4%. Further, the outcome in assay [5], in assay [6], in assay [7] and in assay [8] was inactive.
